High-throughput results deposited in PubChem by NMMLSC.
Compounds with a hit are over-represented: about 1.8% of the library has one in this group of screens.
LAP4 TOR yeast – yeast TOR pathway LAP4-GFP modulation; GFP response vs DMSO, % at 10 µM; 320,000 compounds, 0.34% hits; S. cerevisiae LAP4-GFP multiplex, flow cytometry GFP, 3 h; median GFP as percent of DMSO wells;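 active = GFP response vs DMSO above a set limit, about the screen mean plus 3 SD, cut at about 150% in these data; inconclusive = under 70 cell events counted for the yeast strain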
AGP1-GFP MLPCN – modulators of TOR pathway AGP1-GFP in S. cerevisiae; 320,000 compounds, 0.02% hits; S. cerevisiae AGP1-GFP multiplex flow cytometry, 3 h; GFP as percent of DMSO wells; GFP response vs DMSO, % at 10 µM; AID 2066;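 active = GFP response relative to DMSO above a set limit, near screen average plus 3 SD, cut at about 150% in these data; inconclusive = fewer than 70 cells counted for the yeast strain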;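 also: median GFP channel fluorescence of the gated AGP1 strain per well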
CIT2 TOR yeast – yeast TOR pathway CIT2-GFP modulation; AID 2029; GFP response vs DMSO, % at 10 µM; 320,000 compounds, 0.065% hits; S. cerevisiae CIT2-GFP strain, flow cytometry, 3 h; 100 means same as DMSO wells;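 active = GFP response relative to DMSO above a set limit, near the screen mean plus 3 SD, cut at about 150% in these data; inconclusive = Fewer than 70 cells measured for a yeast strain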;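 also: ratio of well median GFP fluorescence to mean of DMSO wells on the plate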
MEP2-GFP yeast – alters MEP2-GFP fluorescence in TOR pathway yeast screen. S. cerevisiae MEP2-GFP strain, flow cytometry GFP, 3 h; 100% = DMSO control level. 330,000 compounds, 0.51% hits. GFP response vs DMSO, % at 10 µM;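 active = GFP response versus DMSO above a set limit, roughly screen mean plus 3 SD, cut at about 180% in these data; inconclusive = fewer than 70 cells counted for a yeast strain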;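 also: median GFP fluorescence of the barcode-gated MEP2-GFP cells per well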
RPL19A TOR yeast – yeast TOR pathway RPL19A-GFP modulation | S. cerevisiae RPL19A-GFP strain, flow cytometry, 3 h; stronger effect = lower value | percent response vs DMSO, % at 10 µM | 330,000 compounds, 0.3% hits;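 active = percent response vs DMSO below 50%; inconclusive = fewer than 70 events counted for the yeast strain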;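 also: median channel GFP fluorescence of the barcoded RPL19A-GFP strain; lower means less RPL19A-GFP as with rapamycin TOR inhibition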
Myeloid diff MLP – compounds promoting myeloid differentiation; 360,000 compounds, 1% hits; calls only at 10 µM; ER-HoxA9 myeloid progenitors, lysozyme-GFP differentiation, flow cytometry;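 active = normalized GFP-positive differentiation at or above the plate's own cutoff, the solvent-only control mean plus 3 SD; inconclusive = no clear call, values can overlap the other calls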;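 also: cells exposed to compound for four days before flow analysis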
LAP4-GFP pick2 – reconfirmed LAP4-GFP TOR pathway modulator in yeast | 590 compounds, 20% hits | shares compounds with LAP4 TOR yeast | GFP response vs DMSO, % at 10 µM | S. cerevisiae LAP4-GFP strain, flow cytometry GFP, 3 h | AID 2621;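 active = GFP signal as percent of the solvent control above about 150%, meaning raised reporter expression, limit read from the data; inconclusive = fewer than 70 cells counted in the well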
MEP2-GFP pick2 – reconfirmed MEP2-GFP TOR pathway modulator in yeast; 590 compounds, 10% hits; GFP response vs DMSO, % at 10 µM; shares compounds with LAP4 TOR yeast; S. cerevisiae MEP2-GFP strain, flow cytometry GFP, 3 h;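 active = GFP signal above 150% of the solvent control wells, that is a rise of more than half; inconclusive = fewer than 70 yeast cells counted in the well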;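 also: median channel GFP fluorescence of all gated yeast cells per well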
RPL19A GFP CP2 – yeast RPL19A-GFP TOR reporter modulation, second cherry pick; AID 2623; GFP response vs DMSO, % at 10 µM; shares compounds with LAP4 TOR yeast; S. cerevisiae RPL19A-GFP strain, flow cytometry GFP, 3 h; stronger effect = lower value; 100% means same as DMSO wells; 590 compounds, 3% hits;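 active = under 65% GFP response relative to DMSO; inconclusive = yeast strain with under 70 measured events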;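 also: median GFP channel fluorescence per well over the all cells gate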
CIT2 GFP CP2 – reconfirmed modulator of CIT2-GFP TOR reporter in yeast; shares compounds with LAP4 TOR yeast; S. cerevisiae CIT2-GFP strain, flow cytometry GFP, 3 h; DMSO control wells read 100%; GFP response vs DMSO, % at 10 µM; 590 compounds, 8% hits; AID 2624;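 active = GFP response vs DMSO above about 150%, limit read from the data; inconclusive = fewer than 70 events counted for a yeast strain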;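 also: median green fluorescence per well over all gated yeast cells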
AGP1 GFP CP2 – reconfirmed modulator of AGP1-GFP TOR reporter in yeast; S. cerevisiae AGP1-GFP strain, flow cytometry GFP, 3 h; shares compounds with LAP4 TOR yeast; percent response vs DMSO, % at 10 µM; 590 tested, under 10 active;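 active = over 150 percent of DMSO response; inconclusive = yeast strain measured with under 70 events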;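 also: median GFP channel fluorescence over all cells without mother daughter split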
s288c autofluor – yeast s288c autofluorescence artifact, counter-screen; shares compounds with LAP4 TOR yeast; S. cerevisiae s288c, 520 nm autofluorescence, flow cytometry, 3 h; stronger effect = higher value; zero means same as solvent-only cells; fluorescence change (kMESF span) at 33 µM; 610 tested, under 10 active;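 active = fluorescence span over the dose series, or activity score, above about 33, limit read from the data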
Numbers stand for hits; - = inactive; ? = inconclusive; . = no result shown; + = active, no number.

SMILES	LAP4 TOR yeast	AGP1-GFP MLPCN	CIT2 TOR yeast	MEP2-GFP yeast	RPL19A TOR yeast	Myeloid diff MLP	LAP4-GFP pick2	MEP2-GFP pick2	RPL19A GFP CP2	CIT2 GFP CP2	AGP1 GFP CP2	s288c autofluor
CN(C)c1ccc(C(=O)c2ccc(O)cc2O)cc1	206.4	-	-	-	-	-	-	-	-	-	-	.
CCc1sc(C(=O)Nc2nccs2)cc1C	-	-	-	-	-	-	.	.	.	.	.	.
Cc1ccc(NC(=O)c2cccc(NC(=O)CCC(=O)O)c2)cc1C	-	-	-	-	-	-	.	.	.	.	.	.
Cc1cccc(C(=O)C2CCN(S(=O)(=O)c3ccc(C(=O)O)cc3)CC2)c1	-	-	-	-	-	-	.	.	.	.	.	.
Cc1cc(Oc2cc(NN3CCCCC3)c([N+](=O)[O-])cc2[N+](=O)[O-])c(C(=O)c2ccccc2)cc1Cl	-	-	-	-	-	-	.	.	.	.	.	.
CC1(C)OC(=O)C(=CNn2cnc3ccccc3c2=O)C(=O)O1	-	-	-	-	-	-	.	.	.	.	.	.
O=C1CCCN2N=C(SCC(=O)N3CCCCC3)SC2=N1	-	-	-	-	-	-	-	-	-	-	-	.
CCCCC(CC)CNC(=O)CCS(=O)(=O)c1cccc2nonc12 (stereo unspecified)	-	-	-	-	-	-	.	.	.	.	.	.
COc1cccc(NC(=O)c2cccc(Cl)c2)c1	153	-	-	-	-	-	-	-	-	-	-	.
CC(NC(=O)c1ccccc1F)C12CC3CC(CC(C3)C1)C2 (stereo unspecified)	158.0	-	-	-	-	-	-	-	-	-	-	.
Cc1ccc(S(=O)(=O)/N=C(/Sc2ccccc2C(=O)O)c2ccccc2)cc1	-	-	-	-	-	-	-	-	-	-	-	.
Cc1cc(NC(=O)CSc2nnc(Nc3ccccc3C)s2)no1	153	-	-	-	-	-	-	-	-	-	-	.
Cc1cc(NC(=O)CSc2nnc(-c3ccncc3)n2-c2ccc(F)cc2)no1	-	-	-	-	-	-	-	-	-	-	-	.
CCCCN(CCCNC(=O)c1ccc(CS(=O)(=O)c2ccc(OC)cc2)o1)Cc1ccccc1	-	-	-	-	-	-	-	-	-	-	-	.
CCOC(=O)CSC1=NC(=O)/C(=C/c2ccc(Br)cc2)S1	216	-	-	-	-	-	.	.	.	.	.	-
O=C(NNC(=S)NC(=O)C12CC3CC(CC(C3)C1)C2)c1ccncc1	181.7	-	.	-	-	.	.	.	.	.	.	-
CC(C)Oc1ccc(C(=O)NCc2cccs2)cc1	168.6	-	-	-	-	-	-	-	-	-	-	.
CCN(CC)Cc1nc2c(c(=O)[nH]1)C1(CCCC1)Cc1ccccc1-2	-	-	-	-	-	-	.	.	.	.	.	.
CCN(Cc1ccccc1)C(=O)C1CCN(Cc2ccc(SC)cc2)CC1	-	-	-	-	-	-	.	.	.	.	.	.
